Values joined by “and” are separate entries in the source; they are usually repeats but may differ in a detail not shown here. Identical values can stand only once. Active and inactive are the calls of the source. Rule for the calls: active = hit-call score of the fitted dose curve at least 0.9, where 1 is the maximum; inactive = score below 0.9.

By AC50 is commonly meant the midpoint of the concentration-response curve, whichever way the signal moves.

Read-out in this test: Lipoprotein lipase (LPL), LPL (gene 4023)
Briefly: LTEA_HepaRG_LPL: Life Technologies and Expression Analysis (LTEA) Assay for Lipoprotein lipase (LPL) using HepaRG (AID 2283515). The settings on record: mRNA level, 48 h; actives raise or lower the signal. How it is done: LTEA_HepaRG is a cell based, multiplexed-readout assay that uses HepaRG, a human liver cell line, with measurements taken at 48 hours after chemical dosing on a 96-well plate.LTEA_HepaRG_LPL is one of 102 assay component(s) measured in the LTEA HepaRG cell culture assay. It is a marker of Steatosis.Data from the assay component LTEA_HepaRG_LPL was analyzed into 1 endpoint. This assay endpoint, LTEA_HepaRG_LPL, was analyzed with bidirectional fitting relative to DMSO as the negative control and baseline of activity. Using a type of inducible reporter, measures of mRNA induction for gain or loss-of-signal activity can be used to understand regulation of transcription factor activity. To generalize the intended target to other relatable targets, this assay endpoint is annotated to the esterase intended target family, where the subfamily is lipase.
A total of 1060 chemcials from the ToxCast library were tested in eight-point concentration-response experiments. Cell culture and cytotoxicity assays were conducted at Thermo Fisher Scientific's Custom Services facility (Madison, WI). A single lot of human HepaRG cells (Thermo Fisher Scientific, Frederick, MD) was used for the cell culture experiments. 96-well format collagen type I coated plates of human HepaRG cells were prepared using established methods. Briefly, cryopreserved HepaRG cells were thawed, plated at a density of approximately 100,000 cells/well in HepaRG Thaw, Plate, and General Purpose media (HPRG770, Thermo Fisher Scientific), and incubated for 48 hours. 0.5% DMSO was selected as vehicle control to balance the requisite need of DMSO in HepaRG cultures to maintain differentiation (for example, baseline metabolism, proportions of hepatocytes vs. cholangiocytes), while enabling further hepatic receptor pathway activation (for example, PXR and CAR) in response to chemical exposure. 48 hours after plating, the culture medium was replaced with HepaRG Serum-Free Incudtion Media. Cells were exposed to each test chemical in duplicate and maintained in CO2 incubators for another 48 hours. Chemical plates were thawed to room temperature and 200x concentrations of treatment groups were prepared. 8-point conentration-reponse curves were made with the highest exposure at 100 uM, followed by half-log dilutions, all in 0.5% DMSO. Each test plate contained variouse controls, induction positive controls (1mM phenobarbital), cytotoxicity positive controls ([…] aflatoxin B1), vehicle controls (0.5% DMSO), and total lysis controls (0.5% DMSO). Cell morphology images were taken using an Essen IncuCyte FLR automated microscope, with six 96-well plates imaged in about 24 minutes. Images were captured and exported and JPEG files. Spent culture media was transfered to black-well plates for the LDH assay, and remaining media was sorted at -80 C for later use. Cells were treated with RLT buffer and frozen until shipped for gene expression analysis. Total RNA was isolated from the cell suspension in 75 uL of Buffer RLT (Qiagen, Germantown, MD 20874) by Quintiles/Expression Analysis (Durham, NC) using a custom isolation procedure. Total RNA from each plate well was transferred to a preamplification plate. Fluidigm's 96.96 Dynamic ArrayTM (Fluidigm, Amsterdam, the Netherlands) technology was used for gene expression analyses by quantitative reverse transcription polymerase chain reaction (qRT-PCR, performed by Quintiles/Expression Analysis, Durham, NC)89. Standard TaqManTM Assays (Applied Biosystems/ThermoFisher Scientific, Foster City, CA) were used to assess the expression of 93 genes selected based on their selectivity and sensitivity to important hepatic receptors known to be modulated by environmental chemicals; importance in human hepatocyte functionality; and hepatotoxicity. […]
For `CCOC(=O)NCCOc1ccc(Oc2ccccc2)cc1`, the AC50 is 81.6 µM (active). With `COC(=O)c1ccc(I)cc1S(=O)(=O)NC(=O)Nc1nc(C)nc(OC)n1`, the call was inactive. The same measure, in the same setting: the value for `CCCCOCCOCCOCc1cc2c(cc1CCC)OCO2` was “inactive”.

For the compound `S=C(S)NCCNC(=S)S.[Mn+2].[S-]C([S-])=NCCN=C([S-])[S-].[Zn+2]`, the concentration at half-maximal activity (AC50) is 1.11 µM (active) and 1.17 µM (active) and 2.99 µM (active). For the compound `CCCCOC(=O)C(C)Oc1ccc(Oc2ccc(C(F)(F)F)cn2)cc1` (stereo not given), the compound was classed as inactive. Take `CC(=O)[C@H]1CC[C@H]2[C@@H]3CCC4=CC(=O)CC[C@]4(C)[C@H]3CC[C@]12C`: the call was inactive.

As for `CCN(Cc1c(F)cccc1Cl)c1c([N+](=O)[O-])cc(C(F)(F)F)cc1[N+](=O)[O-]`, the call was inactive.

Regarding `CCCCC(CC)CN1C(=O)C2C3C=CC(C3)C2C1=O` (stereo not given), the half-maximal activity concentration (AC50) is 58.4 µM (active). As to `C#C[C@]1(O)CC[C@H]2[C@@H]3CCC4=CC(=O)CC[C@@H]4[C@H]3CC[C@@]21CC`, the compound was called inactive.

Turning to `CC(C)CCCCCCc1ccc(O)cc1`, the result was inactive. In the case of `C#CCOC(=O)[C@@H](C)Oc1ccc(Oc2ncc(Cl)cc2F)cc1`, the result was inactive. `N[C@@H](Cc1cc(I)c(Oc2ccc(O)c(I)c2)c(I)c1)C(=O)O`: the AC50 was 0.00787 µM (active). For the compound `OB(O)O`, the outcome was inactive. Same read-out and setting: with `CCOC(=O)C(C)Oc1ccc(Oc2nc3ccc(Cl)cc3o2)cc1` (stereo not given) the entry was “inactive”; with `CC(C)(c1ccc(O)cc1)c1ccc(O)cc1`, “inactive”; with `CCOC(=O)c1ccc(O)cc1`, “inactive”. In the case of `COCCO`, the outcome was inactive.

As for `COC(=O)c1ccccc1C(=O)O`, the outcome was inactive. With `CCC(C)OC(=O)N1CCCCC1CCO` (stereo not given), the outcome was inactive. For `CCCCCCC(C)OC(=O)COc1nc(F)c(Cl)c(N)c1Cl` (stereo not given), the call was inactive. On to `CCOC(=O)COc1cc(-n2ncc(C(F)(F)F)c(C)c2=O)c(F)cc1Cl`, for which the call was inactive. In the case of `CCCOC(=O)NCCCN(C)C`, the compound was classed as inactive. In the case of `COC(=O)CSc1cc(N=c2sc(=O)n3n2CCCC3)c(F)cc1Cl`, the call was inactive. On to `O=C(c1ccccc1)C1CCCCC1`, for which the result was inactive.

As for `CCCOC(=O)c1ccc(C(=O)OCCC)nc1`, the call was inactive. `CCCN(CCC)c1c([N+](=O)[O-])cc(C(F)(F)F)c(N)c1[N+](=O)[O-]`: the result was inactive. Turning to `c1ccc(Nc2ccccc2)cc1`, the result was inactive. As to `C[C@]12CC[C@@H]3c4ccc(O)cc4C[C@@H](CCCCCCCCCS(=O)CCCC(F)(F)C(F)(F)F)[C@H]3[C@@H]1CC[C@@H]2O` (stereo not given in full), the compound was classed as inactive. For the compound `CCNc1nc(N)nc(Cl)n1`, the result was inactive. As to `CCN(CC)C(=O)c1cccc(C)c1`, the call was inactive. Same read-out and setting: with `CN(C)C(=O)Nc1ccc(Cl)c(Cl)c1` the entry was “inactive”; with `CCCN(CCC)C(=O)SCC`, “inactive”.

For `COc1c(Cl)ccc(Cl)c1C(=O)O`, the compound was called inactive. Regarding `O=C(c1ccc(O)cc1O)c1ccc(O)cc1O`, the compound was called inactive. For `Oc1ccc(C(c2ccc(O)cc2)C(Cl)(Cl)Cl)cc1`, the AC50 is 85 µM (active). With `Cc1nn(C)c(Oc2ccccc2)c1C=NOCc1ccc(C(=O)OC(C)(C)C)cc1`, the AC50 is 11.2 µM (active).

For the compound `c1ccc2[nH]c(-c3cscn3)nc2c1`, the compound was called inactive. As to `O=C(Nc1ccc([N+](=O)[O-])cc1Cl)c1cc(Cl)ccc1O`, the compound was called inactive. Consider `CCCCOC(=O)[C@@H](C)Oc1ccc(Oc2ccc(C(F)(F)F)cn2)cc1`, for which the result was inactive. For `CC(C)(C)[C@@H](O)[C@@H](Cc1ccc(Cl)cc1)n1cncn1`, the AC50 is 16.5 µM (active).
